Out of some 96,000 compounds screened, about 19,000 (20%) were called active.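 The calls were made as follows: active = blocking of liver enzyme CYP2C9 beyond about 50% at 5 µM (limit read from the data); inactive = the rest.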 Not all results are given here.

For 30 molecules, inhibition results are on record in PubChem BioAssay AID777 (Sanford-Burnham Center for Chemical Genomics, 2007).

The target of the assay is Cytochrome P450 2C9 (Homo sapiens) (UniProt P11712). In words: blockers of cytochrome P450 2C9 activity – biochemical, luminescence, ADME assay, primary screen (AID 777). The settings on record: CYP2C9 Supersomes, luciferin-H conversion, at 5 µM, stronger effect = higher value.
Sequence of Cytochrome P450 2C9 (Homo sapiens) (P11712 whole entry, looked up): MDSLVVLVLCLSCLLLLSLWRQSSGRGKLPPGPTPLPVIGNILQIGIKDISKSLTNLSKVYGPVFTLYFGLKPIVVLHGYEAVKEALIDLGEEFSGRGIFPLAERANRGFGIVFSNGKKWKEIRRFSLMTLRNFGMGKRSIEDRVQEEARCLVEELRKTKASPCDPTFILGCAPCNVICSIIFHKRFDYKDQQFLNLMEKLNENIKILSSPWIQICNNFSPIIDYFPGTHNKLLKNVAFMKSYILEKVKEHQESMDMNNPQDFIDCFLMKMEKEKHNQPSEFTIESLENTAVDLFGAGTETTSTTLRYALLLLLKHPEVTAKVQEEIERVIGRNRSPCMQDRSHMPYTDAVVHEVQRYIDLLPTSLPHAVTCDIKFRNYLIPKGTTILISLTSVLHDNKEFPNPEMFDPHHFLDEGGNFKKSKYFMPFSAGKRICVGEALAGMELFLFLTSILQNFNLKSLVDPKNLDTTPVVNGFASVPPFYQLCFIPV
Regarding `COC(=O)C(CC(=O)Nc1cc(C)ccc1C)Nc1ccccc1OC` (stereo not given), the inhibition is 7.7% (inactive). To `Cc1ccc(-c2c3c(=O)n(C)c(=O)n(C)c3cn2-n2cnnc2)cc1` belongs -7.5% (inactive); to `CCOn1c(SC(C)C)nc2ccccc2c1=O`, 17.6% (inactive); to `COC(=O)c1ccc(OCC(=O)NC(C)(C)C)cc1`, 14.1% (inactive).

On to `Cc1ccc(C2C(C#N)C(C#N)N3CCCN23)cc1` (stereo not given), for which the inhibition was -8.1% (inactive).

As for `CC(C)Oc1ccc(C2NC(=O)NC2=O)cc1` (stereo not given), the inhibition is -28.2% (inactive). `Clc1ccc(Cn2ncc3c(NCc4cccnc4)ncnc32)cc1`: the inhibition was 49.7% (inactive). The same measure for `COc1ccccc1N1CCN(C(=O)Cn2nnc(-c3cccs3)n2)CC1`: 47.2% (inactive); for `CCCCNC(=O)CCNC(=O)c1ccc(C(C)(C)C)cc1`: 41.3% (inactive). On to `Cc1ccc(NC(=O)CN(C)S(=O)(=O)c2cnc[nH]2)cc1C`, for which the inhibition is 93.7% (active). To `O=C(NCCCN1CCN(Cc2ccccc2)CC1)C1CCN(S(=O)(=O)N2CCCC2)CC1` belongs 1.8% (inactive). The same measure for `Cc1nc2ccc(S(=O)(=O)NC(C(=O)N3CCCCCC3)C(C)C)cc2s1` (stereo not given): 26.6% (inactive); for `O=C(Nc1ccc(Oc2ccccc2)cc1)c1ccco1`: 24.3% (inactive); for `CC(=O)Nc1cccc(/C(C)=N/NC(=O)c2ccccc2Cl)c1`: 0.2% (inactive). With `Cc1ccc(C(=O)NC2CC(C)(C)NC(C)(C)C2)c(C)c1`, the inhibition was -6.6% (inactive).

On to `N#Cc1nc(COc2ccc(Cl)cc2)oc1N1CCCC1`, for which the inhibition was 39.8% (inactive). The same measure for `CCCOc1cc(C)c(S(=O)(=O)n2nnc3ccccc32)cc1C`: -0.2% (inactive); for `O=C(CN1C2CCC1CC(NC(=O)C1CC1)C2)NCc1ccccc1` (stereo not given): -10.9% (inactive). With `CCCCCN(C(=O)NC(=O)Nc1ccccc1OC)S(C)(=O)=O`, the inhibition is 68.3% (active). In the case of `O=C(O)CCC(=O)Nc1ccc(N2CCOCC2)cc1`, the inhibition was 3.7% (inactive). The same measure for `CC1=C(C(N)=O)C(c2sccc2C)n2nnnc2N1` (stereo not given): -4.8% (inactive); for `COCCCNC(=O)C1CC(=O)N(c2ccc(C)cc2)C1` (stereo not given): -1.7% (inactive); for `O=C(CSCc1ccc(Cl)cc1)N1CCCCC1`: -83.2% (inactive). Turning to `Cc1ccc(C(=O)/C=C/c2c(C)nn(-c3ccccc3)c2Cl)cc1`, the inhibition was 90.4% (active).

`COc1ccc(-n2nnc3c(=O)n(CC(=O)OCc4ccccc4)cnc32)cc1`: the inhibition is -16% (inactive). Turning to `Cn1c(/C(C#N)=C2/CCCCCN2)nc2ccccc21`, the inhibition is 29.5% (inactive). To `CN1CCN(Cc2c(O)ccc3c2oc(=O)c2ccccc23)CC1` belongs -22.3% (inactive). To `Cc1cc(C(=O)CC#N)c(C)n1CC(F)(F)F` belongs 19.4% (inactive); to `CC(=O)OC(C(=O)NCCc1ccccc1)c1cccnc1` (stereo not given), -7.6% (inactive). To `COC(=O)c1[nH]c2ccccc2c1NS(=O)(=O)c1ccc(OC)cc1OC` belongs 74.8% (active).

In general, inhibition refers to the change of the read-out against control, counted positive when it falls.
